SMILES strings stand for the structures. Activity calls are given as the source filed them. Unless noted, no rule for the calls is given here.

Test [1] can be described thus: compounds altering circadian rhythm period length – cell-based, LOPAC library, luminescence reporter (AID 2774).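 Also: values are relative to mean of DMSO wells on each plate.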 The settings on record: circadian reporter cells, at 7 µM, actives lie on both sides.
Test [2] deals with Hepatitis C virus NS3 helicase. In words: blockers of NS3h binding to ssDNA – biochemical, fluorescence polarization, LOPAC1280 library, primary screen (AID 687035; in the data active = inhibition above about 37%). As to conditions: Purified HCV NS3 helicase, Cy5-dT15 ssDNA binding fluorescence polarization; stronger effect = higher value; concentration not given here. Background: Polarisation of emitted light reports the rotation of a fluorescent probe.

Test [3] can be described thus: compounds altering Cy5-DNA-NS3h complex signal – biochemical, LOPAC1280, artefact control for HCV NS3 helicase inhibitor project (AID 687037). As to conditions: Cy5-DNA-NS3h complex fluorescence interference counterscreen. On the technique in general: Counterscreens check selectivity or assay interference.
Test [4] has as its system Aerobactin synthetase IucA (Klebsiella pneumoniae, hypervirulent). Put plainly: biochemical IucA inhibition screen of LOPAC library by absorbance (AID 1346212).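 Also: 100% = no compound wells and 0% = no enzyme wells.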 The settings on record: IucA enzyme assay, absorbance (OD) readout; stronger effect = lower value;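 tested at 8 µM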.
A short description of test [5]: viability loss with induced miR-34 in A549 – imaging, A549 dox-inducible miR-34, nuclei and caspase counts, primary screen (AID 1347080;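 active = compounds whose cell count with miR-34 switched on is under 0.7 times the count with it off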). The settings on record: A549 miR-34 inducible, Hoechst nuclei count, 48 h.
The nature of test [6]: blockers of cellular phospholipid synthesis – cell-based, LOPAC library, screen 4, primary screen (AID 1347384). As to conditions: animal cells, phospholipid biosynthesis inhibition screen; at 10 µM.
Test [7] is described as follows: galactose survival enhancers in mitochondrial complex I cybrids – cell-based, galactose medium, ATP luminescence, primary screen (AID 1645843;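 active = z-score of at least 1.8 in each of two replicates, scored against plate mean and spread of sample wells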;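 also: positive z means more ATP and so rescue of galactose-driven cybrid death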). The settings on record: complex I mutant cybrid cells, 72 h, stronger effect = higher value.
[8] abbreviates: measured here: relative caspase fold change +Dox/-Dox.
Setting [9] is: measured here: total cells with miR-34 induction, stronger effect = lower value.
[10] abbreviates: measured here: total cells without miR-34 induction.

By inhibition is commonly meant the relative decrease from the control value, in per cent. One may read the remaining activity as the signal under treatment as a percentage of the control signal. For the compound `CN1CCc2cc(O)cc3c2[C@H]1Cc1ccc(O)c(O)c1-3`, in test [1], the period change is 0.03 h (inactive). The inhibition in test [2] is -2% (inactive). In test [3], the fluorescence ratio (interference) is 1 (inactive). In test [4], the remaining activity is 101% (inactive). For the same compound, the values for the fold change in test [5] (stronger effect = lower value) and in test [5] (setting [8]) were 1.01 (inactive) and 1.15, respectively. The cell count is 9530 in test [5] (setting [9]) and 9390 in test [5] (setting [10]). Besides, the compound was classed as inactive in test [6]. Further, the z-score in test [7] was -1.03 (inactive).

Regarding `C[C@H](N)CN1CCc2ccc(Br)cc21`, in test [1], the period change was 0.205 h (inactive). The inhibition in test [2] was -3% (inactive). The fluorescence ratio (interference) in test [3] is 1 (inactive). Also, the remaining activity in test [4] was 115% (inactive). In addition, the values for the fold change in test [5] (stronger effect = lower value) and in test [5] (setting [8]) were 1.19 (inactive) and 0.954, respectively. Besides, the cell count was determined as 9010 in test [5] (setting [9]) and 7600 in test [5] (setting [10]). Also, the compound was classed as inactive in test [6]. The z-score in test [7] is -0.65 (inactive).

On to `CNc1ccc2oc(C[C@H]3O[C@@]4(CC[C@H]3C)O[C@H]([C@H](C)C(=O)c3ccc[nH]3)[C@H](C)C[C@H]4C)nc2c1C(=O)O`, for which the period change in test [1] is -0.125 h (inactive). Also, the inhibition in test [2] is 1% (inactive). In test [3], the fluorescence ratio (interference) was 1 (inactive). Further, in test [4], the remaining activity is 119% (inactive). Also, the fold change in test [5] (stronger effect = lower value) was 0.828 (inactive); in test [5] (setting [8]) it was 1.6. The cell count is 428 in test [5] (setting [9]) and 516 in test [5] (setting [10]). In test [6], the call was inactive. Moreover, in test [7], the z-score was -1.52 (inactive).

As for `CNCCc1c[nH]c2ccc(O)cc12`, the period change in test [1] was 0.02 h (inactive). For the same compound, in test [2], the inhibition is -6% (inactive). The fluorescence ratio (interference) in test [3] was 0.9 (inactive). In addition, the remaining activity in test [4] is 121% (inactive). For the same compound, the fold change in test [5] (stronger effect = lower value) was 1.03 (inactive); in test [5] (setting [8]), 1.46. Further, the cell count in test [5] (setting [9]) was found to be 10900; in test [5] (setting [10]), 10600. In addition, the outcome in test [6] was inactive. The z-score in test [7] is 0.2 (inactive).

As to `CN1CCc2cccc(Cl)c2CC1`, the period change in test [1] was 0.06 h (inactive). Further, in test [2], the inhibition is -4% (inactive). Besides, the fluorescence ratio (interference) in test [3] was 1 (inactive). In addition, the remaining activity in test [4] was 114% (inactive). Further, the fold change in test [5] (stronger effect = lower value) was 1.03 (inactive); in test [5] (setting [8]), 1.41. Besides, the cell count in test [5] (setting [9]) was determined as 9920; in test [5] (setting [10]), 9620. Besides, the call in test [6] was inactive. Also, the z-score in test [7] was 0.41 (inactive).

With `Cn1cnc(CCN)c1`, the period change in test [1] is -0.12 h (inactive). Besides, in test [2], the inhibition is -3% (inactive). For the same compound, in test [3], the fluorescence ratio (interference) is 1 (inactive). For the same compound, the remaining activity in test [4] is 125% (inactive). Also, the fold change in test [5] (stronger effect = lower value) is 1.08 (inactive); in test [5] (setting [8]) it was 1.18. Besides, the cell count in test [5] (setting [9]) worked out at 11400; in test [5] (setting [10]) it was 10500. Further, in test [6], the compound was classed as inactive. In addition, in test [7], the z-score was 0.51 (inactive).

In the case of `Cc1sc2ccccc2c1CC1=NCCN1`, the period change in test [1] was 0.055 h (inactive). Besides, the inhibition in test [2] was -3% (inactive). Also, the fluorescence ratio (interference) in test [3] is 0.9 (inactive). Besides, in test [4], the remaining activity was 99.1% (inactive). Besides, the fold change in test [5] (stronger effect = lower value) is 1.03 (inactive); in test [5] (setting [8]), 1.95. The values for the cell count in test [5] (setting [9]) and in test [5] (setting [10]) were 9870 and 9550, respectively. The outcome in test [6] was inactive. Also, the z-score in test [7] is -0.09 (inactive).

Take `C[N+]1(C)C2CCC1CC(OC(=O)c1c[nH]c3ccccc13)C2` (stereo not given): the period change in test [1] was -0.255 h (inactive). Besides, the inhibition in test [2] is 0% (inactive). Also, the fluorescence ratio (interference) in test [3] was 1 (inactive). In addition, the remaining activity in test [4] was 94.3% (inactive). The results for the fold change in test [5] (stronger effect = lower value) and in test [5] (setting [8]) were 0.939 (inactive) and 1.36, respectively. Also, the figures for the cell count in test [5] (setting [9]) and in test [5] (setting [10]) were 9240 and 9840, respectively. For the same compound, the outcome in test [6] was inactive. Also, in test [7], the z-score is 0.4 (inactive).

Take `COc1ccc2[nH]c3c(c2c1)CCNC3`: the period change in test [1] is -0.105 h (inactive). The inhibition in test [2] was 1% (inactive). Besides, the fluorescence ratio (interference) in test [3] was 0.9 (inactive). The remaining activity in test [4] was 108% (inactive). Moreover, the fold change in test [5] (stronger effect = lower value) is 1.02 (inactive); in test [5] (setting [8]), 0.898. Further, the cell count is 10400 in test [5] (setting [9]) and 10200 in test [5] (setting [10]). Moreover, the compound was classed as inactive in test [6]. Also, the z-score in test [7] was 0.28 (inactive).

With `CCCN1CCc2cc(O)cc3c2[C@H]1Cc1ccc(O)c(O)c1-3`, the period change in test [1] is 0.415 h (inactive). Moreover, in test [2], the inhibition is 1% (inactive). Also, the fluorescence ratio (interference) in test [3] is 1 (inactive). In addition, the remaining activity in test [4] was 99.8% (inactive). The fold change was 0.922 (inactive) in test [5] (stronger effect = lower value) and 1.32 in test [5] (setting [8]). The results for the cell count in test [5] (setting [9]) and in test [5] (setting [10]) were 9400 and 10200, respectively. Further, in test [6], the call was inactive. In addition, the z-score in test [7] was -0.965 (inactive).

`CCCn1c(=O)c2[nH]c(C3CCCC3)nc2n(CCCOC(=O)c2ccc(S(=O)(=O)F)cc2)c1=O`: in test [1], the period change is -0.07 h (inactive). Further, the inhibition in test [2] was -3% (inactive). In addition, the fluorescence ratio (interference) in test [3] was 1 (inactive). Moreover, in test [4], the remaining activity was 102% (inactive). The results for the fold change in test [5] (stronger effect = lower value) and in test [5] (setting [8]) were 0.972 (inactive) and 1.12, respectively. In addition, the cell count in test [5] (setting [9]) was determined as 6100; in test [5] (setting [10]) it was 6280. The call in test [6] was inactive. In test [7], the z-score was -0.865 (inactive).

On to `CCS(=O)(=O)Nc1cccc(C(=C2CCCCC2)c2cnc[nH]2)c1`, for which, in test [1], the period change was 0.07 h (inactive). For the same compound, the inhibition in test [2] was 0% (inactive). In test [3], the fluorescence ratio (interference) is 1 (inactive). For the same compound, the remaining activity in test [4] was 108% (inactive). For the same compound, the results for the fold change in test [5] (stronger effect = lower value) and in test [5] (setting [8]) were 1.11 (inactive) and 1.94, respectively. Also, the cell count in test [5] (setting [9]) stood at 8610; in test [5] (setting [10]), 7740. For the same compound, the compound was called inactive in test [6]. Further, the z-score in test [7] was -0.125 (inactive).

As for `NC(N)=Nc1ccc2[nH]c3c(c2c1)C[C@@]1(O)[C@H]2Cc4ccc(O)c5c4[C@@]1(CCN2CC1CC1)[C@H]3O5`, the period change in test [1] is -0.11 h (inactive). For the same compound, the inhibition in test [2] was -6% (inactive). In addition, the fluorescence ratio (interference) in test [3] is 0.9 (inactive). Also, in test [4], the remaining activity is 86.3% (inactive). Moreover, the fold change in test [5] (stronger effect = lower value) is 1.08 (inactive); in test [5] (setting [8]) it was 0.809. In addition, the results for the cell count in test [5] (setting [9]) and in test [5] (setting [10]) were 9750 and 9000, respectively. In test [6], the call was inactive. For the same compound, in test [7], the z-score was -0.92 (inactive).

As for `C#CCN[C@H](C)Cc1ccccc1`, the period change in test [1] is -0.015 h (inactive). Further, the inhibition in test [2] was -2% (inactive). Also, in test [3], the fluorescence ratio (interference) was 1 (inactive). The remaining activity in test [4] is 82% (inactive). Moreover, the fold change in test [5] (stronger effect = lower value) is 0.962 (inactive); in test [5] (setting [8]), 1.51. The cell count in test [5] (setting [9]) worked out at 9640; in test [5] (setting [10]), 10000. Moreover, the outcome in test [6] was inactive. Besides, the z-score in test [7] is 0.54 (inactive).
